In the library only some 16% were active in any assay of this set; here they are far more common.
uPA generation: qHTS for Inhibitors of Cell Surface uPA Generation | cell surface uPA generation assay, qHTS | Potency, µM (doses to about 38.3 µM), for the others: at the highest dose activity change, negative = inhibition, hits mostly inhibitors | actives 0.31% (n = 330,000) | AID 540303, 2011; active = well fitted inhibition curve with a large enough effect; inconclusive = small, poorly fitted or top-dose-only effect; inactive = no such curve, though single readings can be large or run the other way; tested in mouse RAW 264.7 cells; note: potency is the fitted concentration of half-maximal effect; % is set by controls: 0 for no effect and ±100 for the full control effect; nearly all actives have a fitted effect of over 55% in size
TDP1 cell CPT: qHTS for Inhibitors of human tyrosyl-DNA phosphodiesterase 1 (TDP1): qHTS in cells in presence of CPT. chicken DT40 Tdp1-/-;hTDP1 cells + 20 nM CPT, ATP luminescence, 48 h. Potency, µM (series often up to 46.2 µM), inactives show top-dose activity change, negative = growth inhibition, usual class: inhibitors. actives 12% (n = 420,000). AID 686979, 2013; note: potency is the fitted concentration of half-maximal effect; % is set by controls: 0 for no effect and ±100 for the full control effect; nearly all actives have a fitted effect of over 55% in size
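Chicken DT40 Tdp1-/- cells complemented with human TDP1, 400 cells/well, exposed to compounds plus 20 nM camptothecin for at least 48 h at 37 C; viability read as ATP content by CellTiter-Glo luminescence.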
miR-21 reporter: qHTS Assay for Modulators of miRNAs and/orActivators of miR-21. HeLa miR-21 FLuc reporter, luciferase, 48 h. Potency, µM (doses to about 38.3 µM), inactives show top-dose activity change, positive = activation, actives largely listed as activators. 340,000 tested, under 10 active;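 note: % of control where 0% means no effect; miR-21 action dims this reporter so a rising signal means less miR-21 action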
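Compounds were titrated across several concentrations (up to approximately 40 uM) and incubated 48 hours with HeLa miR-21-FLuc reporter cells (miR-21 target sequence downstream of FLuc, endogenous miR-21). Readout was firefly luciferase luminescence after lytic detection reagent.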
DT40 TDP1 no CPT: qHTS for Inhibitors of human tyrosyl-DNA phosphodiesterase 1 (TDP1): qHTS in cells in absence of CPT. DT40 Tdp1-/- hTDP1 cells, no CPT, ATP luminescence, 48 h. Potency, µM (highest dose often 46.2 µM), for inactives: top-dose activity change, negative = growth inhibition, usual class: inhibitors. actives 15% (n = 420,000). AID 686978, 2013; note: potency is the fitted concentration of half-maximal effect; % is set by controls: 0 for no effect and ±100 for the full control effect; nearly all actives have a fitted effect of over 55% in size
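Chicken DT40 Tdp1-/- cells complemented with human TDP1, screened without camptothecin (DMSO vehicle only), 400 cells/well. Compounds pin-transferred, cells incubated at 37 °C for at least 48 hr. Growth read as ATP-dependent luminescence (CellTiter-Glo, 30 min at RT).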
TDP1 block: qHTS Assay for Inhibitors of Tyrosyl-DNA Phosphodiesterase (TDP1); Tyrosyl-DNA phosphodiesterase 1 (Homo sapiens), Q9NUW8; recombinant TDP1, AlphaScreen DNA substrate cleavage; actives 0.28% (n = 350,000); Potency, µM (series often up to 130 µM), for the others: at the highest dose activity change, negative = inhibition, hits mostly inhibitors; note: potency is the fitted concentration of half-maximal effect; % is set by controls: 0 for no effect and ±100 for the full control effect; nearly all actives have a fitted effect of over 40% in size
Target sequence (Q9NUW8 whole entry, looked up): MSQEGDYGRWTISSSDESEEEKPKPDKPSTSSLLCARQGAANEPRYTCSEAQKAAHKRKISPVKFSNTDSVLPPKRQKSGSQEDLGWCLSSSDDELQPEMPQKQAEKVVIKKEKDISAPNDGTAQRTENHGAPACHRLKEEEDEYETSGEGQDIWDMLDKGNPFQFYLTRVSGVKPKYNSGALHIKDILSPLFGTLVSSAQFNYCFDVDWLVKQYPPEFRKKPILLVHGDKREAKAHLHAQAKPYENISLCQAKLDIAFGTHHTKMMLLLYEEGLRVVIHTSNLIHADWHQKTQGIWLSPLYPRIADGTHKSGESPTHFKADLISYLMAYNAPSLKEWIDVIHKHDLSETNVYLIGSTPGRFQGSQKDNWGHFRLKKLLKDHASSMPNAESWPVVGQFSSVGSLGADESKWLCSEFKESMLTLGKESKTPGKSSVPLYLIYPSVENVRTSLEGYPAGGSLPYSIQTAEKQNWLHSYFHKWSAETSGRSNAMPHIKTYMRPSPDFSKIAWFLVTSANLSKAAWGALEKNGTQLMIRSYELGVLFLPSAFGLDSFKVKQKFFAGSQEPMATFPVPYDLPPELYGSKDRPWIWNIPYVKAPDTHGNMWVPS
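Recombinant E. coli-expressed Tdp1 (1 nM) preincubated with compound 15 min at RT, then 5'-biotin/3'-phosphotyrosine-FITC DNA substrate (15 nM) added for 5 min. AlphaScreen beads (10 ug/ml) added, 10 min RT; tyrosine-FITC cleavage read as signal loss.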
The depositor's hits bear a star; ? = inconclusive; . = not tested or not shown; [ ] = dose if it differs, or a comment. Unless noted, calls come from the whole dose curve; as a rule, active = well fitted curve in the direction sought with a large enough effect; inconclusive = small, poorly fitted or top-dose-only effect, or another doubt; inactive = no such curve, though single readings can be large; an effect the other way counts as inactive or inconclusive.

SMILES	uPA generation	TDP1 cell CPT	miR-21 reporter	DT40 TDP1 no CPT	TDP1 block
Cc1cc(C)cc(N(CCC(=O)O)S(=O)(=O)c2ccc3ccccc3c2)c1	-7%	-6%	18%	-4%	1%
CCCCNC(=O)NC12CC3CC(CC(C3)C1)C2	2%	-14%	4%	?	-3%
CC(=O)Nc1ccc(Oc2cc(C#N)c(C#N)cc2N2CCCCCC2)cc1	-4%	-28%	12%	-23%	-2%[56.1 µM]
O=C(OCc1cn([C@@H]2C[C@H](c3ccccc3)N(C(=O)C3CCCCC3)C[C@H]2O)nn1)c1ccccc1	.	-16%	.	?	.
COc1ccc(N(C)S(=O)(=O)c2cccc(C(=O)Nc3cccc(C(=O)NC4CC4)c3)c2)cc1	-6%	15µM*	.	16µM*	0%
O=C(NC(Nc1nc2ccc([N+](=O)[O-])cc2s1)(C(F)(F)F)C(F)(F)F)c1cccnc1	?	3.7µM*	27%	2.3µM*	1%
COc1cc2c(cc1OC)CN(C(=O)CN1CCN(S(=O)(=O)c3ccccc3Br)CC1)CC2	0%	?	7%	2.1µM*	5%
C=CCN(c1cccc(C(F)(F)F)c1)S(=O)(=O)c1cccc(C(=O)OCC(=O)NC(N)=O)c1	0%	-14%	-13%	-24%	1%
Cc1ccc(S(=O)(=O)CCNC(=O)Cc2ccccc2)cc1	3%	21µM*	-2%	?	5%
CN(C)S(=O)(=O)Oc1ccc(C(=O)Nc2cccc(Cl)c2)cc1	-3%	24%	10%	-18%	6%
COC(=O)C1=C(C)NC(=S)NC1c1ccc(-c2cc(Cl)ccc2Cl)o1 (configuration not stated)	6%	6.5µM*	17%	5.8µM*	.
COc1ccc(-c2cc(C(=O)N(C)CC(=O)Nc3ccccc3C(F)(F)F)c3ccccc3n2)cc1OC	4%	21µM*	.	4.1µM*	.
COc1ccc(Cn2c(=S)[nH]c3cc(OC)c(OC)cc3c2=O)cc1	-12%	14%	-27%	?	-10%
CCN(CC)C(=O)Cn1cc(C(=O)C(=O)N2CCN(c3ccc([N+](=O)[O-])cc3)CC2)c2ccccc21	-7%	6.5µM*	8%	7.3µM*	5%
COc1ccc(-c2onc(C)c2C)cc1S(=O)(=O)Nc1cccc(C#N)c1	.	23µM*	24%	21µM*	3%
CCOC(=O)C1C(C(=O)OC)=C(CC(C)C)c2ccccc2N1S(=O)(=O)C(F)(F)F (configuration not stated)	.	.	.	.	-11%
O=[N+]([O-])c1ccc(/C=N/N=C/c2ccc([N+](=O)[O-])o2)o1	.	0.29µM*	?	0.73µM*	.
Cc1ccc(Cl)c2sc(N3CCN(C(=O)c4ccco4)CC3)nc12	2%	?	.	16µM*	4%
Cc1ccc(Oc2c(C(N)=O)cc([N+](=O)[O-])cc2[N+](=O)[O-])cc1	-17%	5.8µM*	?	5.2µM*	2%
COc1ccc(C=Cc2ccc3ccccc3n2)c(OC)c1	.	-28%	.	23µM*	.
CN(C(=O)c1cccc(COc2ccc(Cl)cc2Cl)c1)c1ccccc1	0%	21µM*	-73%	?	-3%
COC(=O)c1c(N)n(-c2ccc(N3CCOCC3)cc2)c2nc3ccccc3nc12	.	.	-17%	.	5%
CCc1nc2ccc(C(=O)NCCCn3ccnc3)cn2c1N(C)Cc1ccc(OC)cc1	.	?	.	15µM*	.
COC(=O)c1c(NC(=O)c2nc3ccccc3s2)sc2c1CC(C)(C)NC2(C)C	7%	23µM*	-1%	21µM*	.
O=C(NC[C@@H]1CCCO1)c1cccc2c1C(=O)c1ccc(Cl)cc1S2(=O)=O	-6%	-23%	.	-14%	0%
SMILES	uPA generation	TDP1 cell CPT	miR-21 reporter	DT40 TDP1 no CPT	TDP1 block
CCOC(=O)[C@@H]1CCN(Cc2ccccc2)C[C@H]1c1ccccc1	5%	?	2%	23µM*	-2%
C[C@H]1CN(S(=O)C(C)(C)C)[C@H](CCO)/C1=C\CCO (some centres not stated)	5%	26%	.	9%	.
CCC(=O)Oc1ccc(/C(CC)=C(\CC)c2ccc(OC(=O)CC)cc2)cc1	-4%	-25%	0%	?	0%
Cc1cc(C)c(NC(=O)CCn2c(=O)c3cccn3c3ccccc32)c(C)c1	.	?	17%	16µM*	5%
Cc1nc2cc(NS(=O)(=O)c3ccccc3)ccc2n1C	-3%	?	0%	?	5%
Cc1cc2cc(CCNC(=O)c3cccc([N+](=O)[O-])c3)c(=O)[nH]c2cc1C	1%	?	-4%	16µM*	3%
Cc1ccc(CNS(=O)(=O)c2ccc3[nH]c4c(c3c2)CCCC4)cc1	.	0%	-1%	-24%	-1%
Oc1ccc(Br)cc1CNc1nccs1	?	-15%	-5%	?	.
CCN(CC)C(=O)C1=C(C)N(Cc2ccc(C(C)(C)C)cc2)C(=O)C(CC(=O)NC2CCCCC2)C1 (configuration not stated)	.	15µM*	.	12µM*	.
O=C(CCc1nnc2n(Cc3ccc(F)cc3)c(=O)c3ccccc3n12)N1CCN(c2ccccn2)CC1	3%	?	2%	21µM*	3%
CCOCCn1c(CN2CCN(c3ccc(F)cc3)CC2)nc2c1c(=O)n(C)c(=O)n2C	-8%	13µM*	-2%	18µM*	4%
Cc1ccc(C2=NN=C(NC(=O)C(F)(F)F)SC2)cc1	-1%	-6%	-35%	-9%	5%
O=C(Nc1ccccc1Cl)OCc1cncs1	-6%	-29%	-44%	2%	2%
CCOC(=O)C1CCN(C(=O)c2ccc(Cl)c(S(=O)(=O)N3CCCC3)c2)CC1	0%	-27%	-11%	-30%	5%
COc1ccc(Cl)cc1NC(=O)c1c(C(=O)Nc2cccc(C)c2C)sc2nc(C)cc(=O)n12	.	?	-1%	21µM*	5%
CC[n+]1c(/C=C(\C)OC)sc2ccccc21	1%	-6%	-4%	-16%	12%
S=C(Nc1ccccc1)Nc1ccc(Br)cn1	-3%	6.5µM*	-13%	3.7µM*	1%
O=C1CCCN1CCCNS(=O)(=O)c1cccs1	?	-12%	.	24%	1%
COc1cccc(-c2nc(SCC(=O)NC3CCCC3)c(-c3ccccc3)[nH]2)c1	.	?	21%	?	5%
Cc1ccc2cc(CCNC(=O)c3cccc([N+](=O)[O-])c3)c(=O)[nH]c2c1	3%	21µM*	1%	21µM*	8%
CC(C)CC(=O)Nc1ccc(C(=O)NNC(=O)C(c2ccccc2)c2ccccc2)cc1	5%	-27%	7%	-30%	3%
CN(C(=O)CC1C(=O)NCCN1Cc1ccccc1C(F)(F)F)C1CCOCC1 (configuration not stated)	3%	?	0%	21µM*	1%
CCN(c1ccccc1)S(=O)(=O)c1ccc(OC)c(NC(=O)Cc2ccc(OC)c(OC)c2)c1	14%	?	.	?	2%[56.1 µM]
Cc1ccc(N2CCN(C(=O)CN3C(=O)c4ccccc4C3=O)CC2)cc1	4%	-1%	-3%	-22%	5%
COc1ccc(NC(=O)NCCc2c(C)nn(C)c2C)c(OC)c1	.	1%	-2%	9%	4%

Screening data: PubChem BioAssay, National Center for Advancing Translational Sciences (NCATS)
